# Compound activity (PubChem)
# MARV entry inh: Marburg virus entry inhibition; 300,000 tested, 1.8% active; AID 540276; Potency, µM (top dose mostly 37.8 µM), for inactives: at the highest dose activity change, negative = inhibition, hits mostly inhibitors; Marburg virus pseudotyped entry inhibition, cell reporter; calls by dose curve; tested in HEK293 cells; note: potency is the fitted concentration of half-maximal effect
# VACV Venus inh: vaccinia inhibition (Venus reporter); Vaccinia virus Venus reporter expression, fluorescence; 330,000 tested, 0.46% active; Potency, µM (top dose mostly 36.5 µM), inactives show at the top dose activity change, negative = inhibition, hits mostly inhibitors; calls by dose curve; tested in A549 cells; note: potency is the fitted concentration of half-maximal effect; nearly all actives have a fitted effect of over 30% in size
# FMDV antiviral: foot and mouth disease virus antiviral activity | FMDV antiviral cell-based qHTS | Potency, µM (series often up to 57.9 µM), for inactives: at the highest dose activity change, negative = inhibition, actives largely listed as inhibitors | 410,000 tested, 1.2% active; calls by dose curve; tested in HEK293T cells; note: read-out not given here; potency is the fitted concentration of half-maximal effect; nearly all actives have a fitted effect of over 45% in size
# LASV entry inh: blocks Lassa virus binding to or entry into cells | Lassa virus pseudotype entry inhibition, cell reporter | Potency, µM (doses to about 37.9 µM), for inactives: at the highest dose activity change, negative = inhibition, most hits filed as inhibitors | 300,000 tested, 1.2% active; calls by dose curve; tested in HEK293 cells; note: potency is the fitted concentration of half-maximal effect; nearly all actives have a fitted effect of over 50% in size
# HCMV antiviral: inhibitors of human cytomegalovirus. HFF cells, HCMV-luciferase reporter, 72 h; stronger effect = lower value. activity change, negative = inhibition, % at 57.5 µM. 410,000 tested, 4.5% active; in the data active = activity change below about -60%; inconclusive = no clear call, values can overlap the other calls; inactive = above about -39%
#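 Two compound doses tested in HFFs infected with HCMV-luciferase, MOI 1 PFU/cell, 72 h at 37C. Lysate luminescence read with OneGlo; data normalized against buffer-only and 10uM Salinomycin inhibitor controls.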
# Vaccinia mCherry: inhibitors of vaccinia virus infection (mCherry reporter signal); AID 720579; Vaccinia virus mCherry reporter infection, fluorescence; Potency, µM (titrated, usually from 36.5 µM), inactives show at the highest dose activity change, negative = inhibition, hits mostly inhibitors; 310,000 tested, 0.63% active; calls by dose curve; tested in A549 cells; note: potency is the fitted concentration of half-maximal effect; nearly all actives have a fitted effect of over 35% in size
# * marks the source's active call; other numbers are inactive results; i = inactive; ? = inconclusive; nt = not tested or not shown; ! = not active in a repeat; [ ] = another dose, or the depositor's remark. An excerpt weighted towards active compounds, which were near 6.5% of everything screened. % is set by controls: 0 for no effect and ±100 for the full control effect.
SMILES,MARV entry inh,VACV Venus inh,FMDV antiviral,LASV entry inh,HCMV antiviral,Vaccinia mCherry
COc1ccc(CCN(Cc2cc3ccc(C)cc3n3nnnc23)C(C)=O)cc1OC,3%[46.1 µM],-14%,-18%,-19%,-100*,0%
CCOC(=O)c1sc(NC(=O)c2cc(-c3ccccc3)nc3ccccc23)c(C#N)c1C,?,-21%,?,-27%,-95*,-4%
O=c1c2ccccc2ncn1Cc1ccc2c(c1)OCO2,nt,nt,8%,nt,79,nt
Cn1c(SCC(=O)NCCC2=CCCCC2)nnc1C(F)(F)F,nt,-10%,-7%,nt,70,i
CC(C)CO/N=C1\C[C@@H](O)[C@@H](O)[C@@H]2[C@@H]3C(=O)N(c4ccc(F)cc4F)C(=O)[C@@H]3CC[C@@H]12,-10%[14.2 µM],nt,nt,nt,nt,nt
Cc1ccc(NC(=O)N2CC=C(c3c[nH]c4ccccc34)CC2)cc1Cl,nt,-14%,-6%,?,-66*,-22%
CCOC(=O)c1noc2ncn(CC(=O)Nc3cc(Cl)ccc3OC)c(=O)c12,nt,-1%,0%,?,4,-2%
c1ccc(CNc2c(-c3cccc(SC4CCCCC4)c3)nc3ccccn23)cc1,nt,?,22µM*,nt,-35,-18%
FC(F)Sc1ccc(NC(=S)NCc2ccccc2)cc1,?,?,50%,?,-88*,-1%
Cc1ccc(N2NC(=O)/C(=C\c3cc4c(cc3[N+](=O)[O-])OCO4)C2=O)cc1C,5%,-10%,13µM*,-7%,102,i
COc1ccc(-c2c(C)sc(NC(=O)c3ccnn3C)c2C#N)cc1,?,-21%,?,-22%,-89*,?
COc1ccc(NC(=O)CN2C(=O)C(c3ccc(C)cc3)=NC23CCCCCC3)cc1Cl,?,-10%,-1%,-22%[46.1 µM],-22,-12%
CC(=O)NC(NC(C)=O)c1cccc(OCc2ccccc2)c1,-1%,-1%,-15%,16%,-68*,i
Cc1[nH]c2ccc(F)cc2c(=O)c1SC(F)(F)[C@@H](F)C(F)(F)F,-14%,nt,nt,nt,nt,nt
CCc1ccc2c(c1)C(=O)CCC2,1%[46.1 µM],-12%,12%,26%[46.1 µM],-19,i
O=C(O)CCSc1nnc(-c2ccc3c(c2)OCO3)o1,?,-10%,-15%,?,-75*,-18%
COc1c([N+](=O)[O-])c(=O)oc2ccccc12,5%,-4%,-15%,17%,67,-4%
O=C(NC1CCCc2c1cnn2-c1ccccc1F)c1ccccn1 (centres undefined),nt,nt,-21%,nt,-98*,nt
Cc1cccc(NC(=O)C[n+]2ccc(N(C)C)cc2)c1,nt,nt,-15%,nt,?,nt
CN1OC[C@@H]2CN[C@H](c3cccc(Oc4ccccc4)c3)C[C@@H]21,nt,-15%,-2%,nt,2,?
O=C(/C=C/c1cc(Br)ccc1O)c1ccco1,nt,-12%,?,nt,-79*,?
CC1(C)CC(=O)C2=C(C1)NC(Nc1nc3ccccc3o1)=NC2c1cccc(F)c1 (centres undefined),nt,2%,nt,nt,nt,20%
COc1ccc2ncc(S(=O)(=O)c3ccccc3)c(N3CCC4(CC3)OCCO4)c2c1,?,-19%,?,-26%,-35,?
O=C(NCCN1CCCCC1)c1ccc(Cn2c(SCc3cccc(F)c3)nc3cccnc32)cc1,4.5µM*,-14%,-10%,nt,?,-18%
NC(c1csc(Nc2cc(NCCCO)ncn2)n1)c1ccccc1Cl (centres undefined),nt,-15%,3%,nt,-25,i
Nc1nc(N)c2nc(CNc3ccc(C(=O)NC(CCC(=O)O)C(=O)O)cc3)cnc2n1 (centres undefined),0.022µM*!,-9%,nt,?,nt,-8%
CN(C)CCCN(C(=O)c1ccc(S(=O)(=O)N2CCc3ccccc3C2)cc1)c1nc2ccc(F)cc2s1,?,16µM*,-23%,?,14,13µM*
CSC1=C(C#N)[C@H](C)CC(=O)N1,-17%,nt,nt,nt,nt,nt
COc1ccc(/C=N/NC(=O)CCn2cnc(-c3ccccc3)c2-c2ccccc2)cc1,18µM*,nt,?,2.3µM*,-83*,nt
CCO[C@@H]1OC(C(=O)NCc2ccccc2)=C[C@H](c2ccc3c(c2)OCO3)[C@H]1CCCO,nt,-17%,3%,nt,-9,-13%
